Experimental findings from PubChem BioAssay are described below.

The test is described as follows: probe aWnt5a binding to arrayed compounds – biochemical, biotinylated probe, 635/667 nm fluorescence, primary screen (AID 1113).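 Note: score merges 667 nm fluorescence intensity with signal-to-noise per printed feature.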 As to conditions: small-molecule microarray, higher = more signal.
For `COCCOC(=O)N1C(=O)[C@@]2(c3cc(C#CCC(C(=O)OC)C(=O)OC)ccc31)[C@H](c1ccc(OCCO)cc1)N1[C@H](c3ccccc3)[C@H](c3ccccc3)OC(=O)[C@H]1[C@@H]2C(=O)N1CCCCCCC1`, the composite z-score is 0.816.
Take `Cc1ccc(S[C@]2(C(=O)NCC(F)(F)F)CC(=O)N(C3CCCCC3)[C@@H]2c2ccc(CO)cc2)cc1`: the composite z-score was -0.1.
Compound `COCCOC(=O)N1C(=O)[C@@]2(c3ccccc31)[C@H](C(N)=O)[C@H]1C(=O)O[C@H](c3ccccc3)[C@H](c3ccccc3)N1[C@@H]2c1ccc(OCCO)cc1` had a composite z-score of -0.063.
On to `C=CCC(OC(C)=O)[C@@H]1[C@@H](N(Cc2ccc(-c3cccc(C(F)(F)F)c3)o2)C(=O)c2cccc3ccccc23)c2cc(OCCCO)ccc2N1C(=O)c1ccc2ccccc2c1` (some centres undefined), for which the composite z-score is -0.108.
For the compound `COc1ccc(NC(=O)O[C@H]2[C@H](OC(=O)Nc3ccc4c(c3)OCO4)[C@H](OC(=O)Nc3ccc4c(c3)OCO4)[C@@H](OC)O[C@@H]2CO)cc1`, the composite z-score was -0.0643.
On to `[N-]=[N+]=NCc1ccccc1C[C@]1(C(=O)N2CCOCC2)N=C(c2ccc(OCCCO)cc2)O[C@H]1c1ccccc1CN=[N+]=[N-]`, for which the composite z-score was determined as 0.653.
`CCCCC(=C=CC[C@@H](O)c1cccc(OCCO)c1)CCO` displayed a composite z-score of -0.18.
With `CC(C)C[C@@H]1NC(=O)[C@H]2C[C@@H](C(=O)NCCCCCCNC(=O)CS)[C@@H](c3ccc(O)cc3)N2C1=O`, the composite z-score is -0.0718.
As for `C=CCC(OC(C)=O)[C@@H]1[C@@H](N(Cc2cc3ccccc3o2)C(=O)Cc2ccc(OC)cc2)c2cc(OCCCO)ccc2N1C(=O)Cc1ccc(OC)cc1` (some centres undefined), the figure is -0.0981.
